Test systems include T-47D breast; BT-549 breast; MDA-MB-435 melanoma; SW-620 colon; MCF7 breast; HCT-116 colon; HCC-2998 colon; KM12 colon.
What all share (assay): NCI-60 one-dose screen, 48 h (100 = growth as untreated, 0 = no growth, -100 = all killed)
Details in all cases: 10 µM

Structures are written as SMILES. The panel holds about 83,000 compounds, 20% with a hit somewhere; the sample as a whole holds those more often.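 Activity criterion: percent growth below 10, measured after cells in 96-well plates were exposed to a single compound concentration for 48 hours.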 Unmarked numbers belong to inactive results. Activity calls are given as the source filed them.

As to `O=C(CCc1nnc2sc(-c3cc(O)c(O)c(O)c3)nn12)c1nc2ccccc2[nH]1`, the growth in the experiment with T-47D breast was 83.9%; with BT-549 breast, 107%; in the experiment on MDA-MB-435 melanoma, 98.9%; in the experiment with SW-620 colon, 116%; with MCF7 breast it was 85.8%; in the experiment on HCT-116 colon, 85.7%. The growth with HCC-2998 colon was 111%; in the experiment with KM12 colon it was 105%.

For `O=C(N/N=C/c1c(Cl)cccc1Cl)c1ccccc1Nc1cccc(C(F)(F)F)c1`, the growth was 94.4% with T-47D breast; 81.3% with BT-549 breast; 110% in the experiment with MDA-MB-435 melanoma; 96.2% in the experiment with SW-620 colon; 94.7% with MCF7 breast; 93.1% in the experiment on HCT-116 colon. In the experiment with HCC-2998 colon, the growth was 117%.

`Cc1cc(CSc2ccccc2C(=O)N2CC=C(c3ccccc3)CC2)on1`: the growth in the experiment with T-47D breast is 75.5%; in the experiment with BT-549 breast it was 101%; in the experiment with MDA-MB-435 melanoma, 98%; in the experiment on SW-620 colon, 97.6%; in the experiment on MCF7 breast it was 94.9%; in the experiment on HCT-116 colon, 93.1%. Further, the values for the growth in the experiment with HCC-2998 colon and in the experiment on KM12 colon were 93.3% and 97.2%, respectively.

Turning to `CC1OC2CC(=O)OC2C2=C1C(=O)c1c(O)c3c(c(O)c1C2=O)C1CC(O)C3(O)C(C)O1` (configuration not stated), the growth in the experiment with T-47D breast was -21.4% (active); in the experiment on BT-549 breast it was -98.7% (active); in the experiment with MDA-MB-435 melanoma it was -0.0926% (active); with SW-620 colon, -36.4% (active); in the experiment with MCF7 breast, -71% (active); in the experiment on HCT-116 colon, -91.5% (active). Besides, the growth in the experiment on HCC-2998 colon was -28.4% (active); with KM12 colon, -34.7% (active).

On to `CC[C@@H](C(=O)[C@H](C)[C@H](O)[C@@H](C)[C@H]1O[C@H]([C@@H](CC)C(=O)N(CC)CC)CC[C@H]1C)C1O[C@]2(C=C[C@@H](O)[C@]3(CC[C@@](C)([C@H]4CC[C@](O)(CC)[C@H](C)O4)O3)O2)[C@H](C)C[C@@H]1C` (some centres not stated), for which the growth in the experiment with T-47D breast was 17%; with BT-549 breast, 37.1%; in the experiment with MDA-MB-435 melanoma, 26.3%; in the experiment on SW-620 colon, 18.5%; with MCF7 breast, 10.4%; with HCT-116 colon, 10.8%. Also, the growth with HCC-2998 colon is 22.1%; with KM12 colon it was 29.6%.

Regarding `CC(=O)[C@@]12O[C@](C)(c3ccccc3)O[C@@H]1CC1C3CCC4=CC(=O)CC[C@]4(C)C3CC[C@@]12C` (some centres not stated), the growth is 74.3% with T-47D breast; 79.7% with BT-549 breast; 77.8% in the experiment on MDA-MB-435 melanoma; 83.3% in the experiment on SW-620 colon; 59% in the experiment with MCF7 breast; 48.2% with HCT-116 colon. Also, the growth in the experiment with HCC-2998 colon was 79.3%; with KM12 colon it was 70.8%.

Consider `O=C(CN1CCN(C(=O)c2ccccc2)CC1)Nc1ccccc1SCc1ccccc1`, for which the growth is 37.7% with T-47D breast; 68.1% in the experiment on BT-549 breast; 94.3% in the experiment on MDA-MB-435 melanoma; 98.5% in the experiment with SW-620 colon; 86.4% in the experiment with MCF7 breast; 85.5% with HCT-116 colon. The growth is 93.6% in the experiment on HCC-2998 colon and 84.2% in the experiment on KM12 colon.

As for `N#CC1=CC2CN(Cc3ccccc3)C1C1C(=O)N(c3ccccc3)C(=O)C21` (configuration not stated), the growth in the experiment with T-47D breast was 99.5%; in the experiment with BT-549 breast it was 95%; in the experiment on MDA-MB-435 melanoma it was 105%; in the experiment on SW-620 colon, 95.2%; in the experiment with MCF7 breast, 97.1%; in the experiment on HCT-116 colon it was 101%. Further, the growth was 92.1% in the experiment on HCC-2998 colon and 103% in the experiment on KM12 colon.

Turning to `COc1ccccc1/C=N\N/C(N)=N\N=C\c1ccccc1OC`, the growth in the experiment on T-47D breast was 60.9%; in the experiment with BT-549 breast, -4.14% (active); in the experiment on MDA-MB-435 melanoma it was -39.2% (active); with SW-620 colon, 13.1%; with MCF7 breast it was 11.3%; in the experiment with HCT-116 colon, 5.25% (active). For the same compound, the growth in the experiment with HCC-2998 colon was 5.64% (active).

Take `O=C1/C=C/[C@@H](O)[C@@H]2C[C@@H](O)C[C@H]2/C=C/CCC[C@H](CCc2ccc(NC(=S)Nc3ccc4c(c3)C(=O)OC43c4ccc(O)cc4Oc4cc(O)ccc43)cc2)O1`: the growth in the experiment with T-47D breast is 21.2%; in the experiment on BT-549 breast, 21.3%; in the experiment on MDA-MB-435 melanoma, 18.8%; with SW-620 colon, 3.26% (active); in the experiment on MCF7 breast, -5.59% (active); in the experiment with HCT-116 colon it was -37.2% (active).

Consider `CC(=O)Oc1cc(OC(C)=O)c2ccccc2c1OC(C)=O`, for which the growth in the experiment with T-47D breast is 61.4%; in the experiment with BT-549 breast it was 92.4%; with MDA-MB-435 melanoma, -57.4% (active); in the experiment with SW-620 colon, 91.9%; with MCF7 breast, 56.8%; in the experiment with HCT-116 colon, 80.1%. The growth in the experiment on HCC-2998 colon was 110%; in the experiment on KM12 colon, 90.6%.

As to `COc1cc(/C=C2\CCCC3=C2N=C2SC(C)=CN2C3c2cc(OC)c(OC)c(OC)c2)cc(OC)c1OC` (configuration not stated), the growth in the experiment with T-47D breast was 33.1%; with BT-549 breast, -14.5% (active); in the experiment with MDA-MB-435 melanoma, 1.99% (active); in the experiment on SW-620 colon it was -0.154% (active); with MCF7 breast it was 16%; with HCT-116 colon it was -86.2% (active). The growth with HCC-2998 colon was -88% (active); in the experiment on KM12 colon it was -80.4% (active).

Consider `COc1cc(NC(=O)Nc2cnc(Nc3ccc(N4CCOCC4)cc3)nc2Oc2cccc(OC)c2)cc(OC)c1`, for which the growth with T-47D breast is 49.6%; in the experiment on BT-549 breast, 28.8%; in the experiment on MDA-MB-435 melanoma, 51.6%; with SW-620 colon, 72.6%; in the experiment on MCF7 breast, 50.6%; in the experiment with HCT-116 colon, 32.4%. The growth was 45.4% with HCC-2998 colon and 53.3% in the experiment on KM12 colon.

For `O=C(N/N=C/c1ccc(Cl)cc1)c1ccccc1Nc1cccc(C(F)(F)F)c1`, the growth was 109% with T-47D breast; 60.2% with BT-549 breast; 53% with MDA-MB-435 melanoma; 79.6% in the experiment on SW-620 colon; 85.2% with MCF7 breast; 66.1% in the experiment on HCT-116 colon. In the experiment with HCC-2998 colon, the growth was 103%.

The record behind these values is PubChem BioAssay (NCI).
